Source: PubChem
Hits are enriched below; roughly 5.7% of the tested compounds scored in any of these assays.
MPTP block: mitochondrial permeability transition pore inhibitors, primary screen, biochemical, isolated mouse mitochondria, absorbance; Ca2+ swelling absorbance, 30 min; inhibition, % at 10 µM; 360,000 tested, 1.4% active;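 active = inhibition of 50% or more, scaled per plate between neutral and stimulator controls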;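 note: 0% = DMSO wells given calcium and 100% = 1 mM EGTA wells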
Myeloid diff 2: induction of myeloid progenitor differentiation, primary screen, cell-based, flow cytometry, MLPCN library; calls only at 10 µM; 360,000 tested, 1% active; ER-HoxA9 myeloid progenitors, lysozyme-GFP differentiation;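 active = normalized GFP-positive differentiation at or above the plate's own cutoff, the solvent-only control mean plus 3 SD; inconclusive = no clear call, values can overlap the other calls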;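 note: cells exposed to compound for four days before flow analysis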
FAS-TE inh: FAS thioesterase domain inhibitors, primary screen, biochemical, fluorescence intensity, uHTS; Fatty acid synthase (Homo sapiens), P49327; recombinant FAS-TE, OMFH fluorogenic substrate, fluorescence endpoint; inhibition, % at 15 µM; 360,000 tested, 0.67% active; AID 602261, 2012;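 active = compounds whose normalised, plate-corrected inhibition of enzyme fluorescence in the single-dose primary screen is 50% or more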;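 note: 0% = DMSO with enzyme and 100% = substrate without enzyme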
Target sequence (P49327 whole entry, looked up, the tested form may be a part): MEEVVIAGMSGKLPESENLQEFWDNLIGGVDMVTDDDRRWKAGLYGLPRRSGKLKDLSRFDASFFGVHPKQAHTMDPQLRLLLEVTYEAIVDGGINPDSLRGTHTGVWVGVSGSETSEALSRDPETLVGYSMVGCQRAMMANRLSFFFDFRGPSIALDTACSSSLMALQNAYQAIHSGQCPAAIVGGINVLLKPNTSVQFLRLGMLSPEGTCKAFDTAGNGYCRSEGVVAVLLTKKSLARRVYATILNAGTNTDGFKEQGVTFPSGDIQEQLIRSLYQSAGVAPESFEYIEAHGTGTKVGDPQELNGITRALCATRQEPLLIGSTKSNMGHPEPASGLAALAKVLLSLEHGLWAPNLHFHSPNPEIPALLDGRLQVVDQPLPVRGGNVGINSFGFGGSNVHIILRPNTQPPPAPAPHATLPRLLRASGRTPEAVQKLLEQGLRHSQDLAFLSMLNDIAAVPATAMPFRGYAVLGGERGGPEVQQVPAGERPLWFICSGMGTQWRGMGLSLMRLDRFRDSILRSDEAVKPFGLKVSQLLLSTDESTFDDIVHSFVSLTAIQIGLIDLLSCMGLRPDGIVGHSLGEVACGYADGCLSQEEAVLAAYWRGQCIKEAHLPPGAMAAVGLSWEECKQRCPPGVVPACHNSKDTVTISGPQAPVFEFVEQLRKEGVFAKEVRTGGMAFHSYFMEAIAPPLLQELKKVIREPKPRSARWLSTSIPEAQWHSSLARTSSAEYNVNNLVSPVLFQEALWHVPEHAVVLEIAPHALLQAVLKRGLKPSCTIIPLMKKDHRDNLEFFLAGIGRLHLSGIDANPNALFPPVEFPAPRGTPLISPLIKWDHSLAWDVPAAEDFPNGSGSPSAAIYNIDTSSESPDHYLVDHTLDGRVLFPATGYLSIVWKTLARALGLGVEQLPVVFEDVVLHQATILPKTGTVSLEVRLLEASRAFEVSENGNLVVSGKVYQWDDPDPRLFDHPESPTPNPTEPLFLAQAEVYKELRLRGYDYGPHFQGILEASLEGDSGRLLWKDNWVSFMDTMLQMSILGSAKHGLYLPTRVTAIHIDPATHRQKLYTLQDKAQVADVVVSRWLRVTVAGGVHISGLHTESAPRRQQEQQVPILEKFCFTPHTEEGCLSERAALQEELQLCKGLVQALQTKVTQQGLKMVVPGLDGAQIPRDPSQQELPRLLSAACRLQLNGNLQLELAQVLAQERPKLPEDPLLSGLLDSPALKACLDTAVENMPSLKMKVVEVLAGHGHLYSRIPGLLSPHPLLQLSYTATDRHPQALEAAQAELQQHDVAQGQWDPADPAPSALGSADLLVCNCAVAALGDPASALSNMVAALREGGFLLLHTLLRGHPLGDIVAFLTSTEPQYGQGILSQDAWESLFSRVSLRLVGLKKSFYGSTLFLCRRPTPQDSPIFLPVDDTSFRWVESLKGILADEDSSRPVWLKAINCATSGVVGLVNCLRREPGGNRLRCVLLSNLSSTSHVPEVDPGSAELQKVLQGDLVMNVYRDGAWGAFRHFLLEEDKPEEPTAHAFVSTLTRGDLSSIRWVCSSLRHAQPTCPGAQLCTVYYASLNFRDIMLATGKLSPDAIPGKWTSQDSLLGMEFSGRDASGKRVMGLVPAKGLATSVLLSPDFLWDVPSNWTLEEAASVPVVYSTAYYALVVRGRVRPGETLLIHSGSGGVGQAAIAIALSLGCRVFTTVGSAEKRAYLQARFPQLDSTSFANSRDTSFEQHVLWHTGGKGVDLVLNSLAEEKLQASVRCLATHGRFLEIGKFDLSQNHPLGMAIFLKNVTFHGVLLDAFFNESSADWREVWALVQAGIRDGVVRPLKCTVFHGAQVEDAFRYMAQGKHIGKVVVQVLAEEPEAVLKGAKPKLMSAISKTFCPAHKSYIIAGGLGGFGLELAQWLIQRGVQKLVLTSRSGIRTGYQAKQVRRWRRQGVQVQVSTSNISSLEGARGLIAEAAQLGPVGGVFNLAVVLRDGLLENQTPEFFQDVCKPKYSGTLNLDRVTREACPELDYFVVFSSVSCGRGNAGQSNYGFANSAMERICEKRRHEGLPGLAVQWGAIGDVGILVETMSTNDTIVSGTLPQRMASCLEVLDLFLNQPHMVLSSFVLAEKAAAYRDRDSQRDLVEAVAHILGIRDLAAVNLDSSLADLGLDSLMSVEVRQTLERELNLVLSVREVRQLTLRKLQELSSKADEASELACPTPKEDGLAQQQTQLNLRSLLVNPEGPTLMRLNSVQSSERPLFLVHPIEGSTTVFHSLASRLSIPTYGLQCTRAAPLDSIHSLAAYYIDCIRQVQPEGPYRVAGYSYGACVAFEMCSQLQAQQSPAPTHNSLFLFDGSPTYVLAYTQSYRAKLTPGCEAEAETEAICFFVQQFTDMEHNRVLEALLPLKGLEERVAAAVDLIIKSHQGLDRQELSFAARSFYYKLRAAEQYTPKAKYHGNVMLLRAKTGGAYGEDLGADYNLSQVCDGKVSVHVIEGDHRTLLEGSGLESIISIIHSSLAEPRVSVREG
GRIN3A LBD mod: binders of NR3A ligand-binding domain, primary screen, biophysical, differential scanning fluorimetry, uHTS. 340,000 tested, 2.5% active. NR3A LBD differential scanning fluorimetry, Tm shift; 0% = protein alone, 100% = glycine-bound protein. Tm shift relative to glycine control, % at 25 µM. Glutamate receptor ionotropic, NMDA 3A (GRIN3A) ligand-binding domain;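 active = melting temperature shift of at least 10% of the positive control shift, at one fixed dose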
rCAG binder: binders of r(CAG) RNA repeats, primary screen, biochemical, fluorescence; r(CAG) RNA repeat, TO-PRO-1 dye displacement fluorescence; inhibition, % at 3 µM; 370,000 tested, 1.3% active; AID 651821, 2012;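 active = inhibition above the plate cutoff, the mean of all test compounds on that plate plus 3 SD, cut at about 35% in these data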;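 note: 0% = DMSO alone and 100% = 100 µM mitoxantrone as full dye displacement; higher means more dye released from RNA so lower well fluorescence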
Numbers without * were called inactive; i = inactive; ? = inconclusive; . = no result given; + = active, no number.

SMILES	MPTP block	Myeloid diff 2	FAS-TE inh	GRIN3A LBD mod	rCAG binder
O=C(COc1ccccc1)Nc1nc(-c2cccs2)cs1	2	i	19	-5	6
CN(C)c1ccc(/C=C/c2cccc[n+]2[O-])cc1	2	i	-9	-1	-22
CCOC(=O)N1CCN(C(=O)C[C@@H]2C[C@]3(C(=O)OCC)CCC4=C3N(CCC4)C2=O)CC1	.	.	.	.	2
CCOC(=O)c1ccc(N=c2sc(C(=O)OC)cc(=O)n2Cc2ccco2)cc1	0	i	3	2	3
Clc1cccc(-c2nc(NCc3cccnc3)c3ccccc3n2)c1	0	i	24	22*	11
Brc1ccc(Nc2ncnc3[nH]ncc23)cc1	2	i	-1	26*	0
O=C(Nc1cccc(C(F)(F)F)c1)c1cc2c(s1)-c1ccccc1OC2	37	i	7	37*	3
COC(=O)[C@H]1[C@H]2C[C@@H]3c4[nH]c5cc(OC)ccc5c4CCN3C[C@H]2C[C@@H](OC(=O)c2ccc(N)cc2)[C@@H]1OC	1	+	0	-1	6
Fc1ccc(-c2csc(-c3ccncc3)n2)cc1	-1	i	10	26*	-1
CCC(C)N(C(=O)CSc1nnc(-c2cccnc2)n1C1CCCCC1)C(C)CC (stereo not given)	.	.	.	.	-2
Cc1ccc(S(=O)(=O)N2CCCC2C(=O)N2CCc3ccccc3C2)cc1 (stereo not given)	.	.	.	.	4
CC(OC(=O)CCNS(=O)(=O)c1ccc(Cl)cc1)C(=O)N(C)Cc1ccccc1 (stereo not given)	-1	i	3	.	-1
CCCCCCn1c(-c2ccc(Cl)cc2Cl)csc1=Nc1ccccc1	.	.	.	.	3
COc1cc(Cl)ccc1OCc1cc(C(=O)N(C)Cc2nnc(C)o2)no1	1	i	-2	10*	-7
S=C(NCCN1CCOCC1)Nc1ccc(-c2nc3ccccc3[nH]2)cc1	-2	i	-2	15*	0
Cn1c(N)c(C(=O)CSc2nn(-c3ccc(F)cc3)c(=S)s2)c(=O)n(C)c1=O	0	i	0	31*	3
Cc1ccc(C(=O)CSc2nc3cccnc3n2C)cc1	10	+	7	1	2
COc1cc(C=C2C(=O)c3ccccc3C2=O)cc(OC)c1	2	+	-1	4	2
OCCCn1c(CCNc2nc(-c3ccc(Cl)cc3)cs2)nc2cc(C(F)(F)F)ccc21	2	i	20	6	2
CCOc1ccc(N(CC(=O)Nc2ccccc2Cl)S(C)(=O)=O)cc1	1	i	3	0	-2
C=CCn1c(Cc2cccs2)nnc1SCC(=O)NC1CC1	0	i	-5	2	-1
C[C@H]1CN(S(=O)(=O)c2c(F)cccc2F)CCN1S(=O)(=O)c1ccc2c(c1)OCCO2	-1	i	17	11*	-6
OC(CNCC(c1ccc(Cl)cc1Cl)c1c[nH]c2ccccc12)c1ccccc1 (stereo not given)	11	?	42	24*	0
O=C1C(C=Nc2ccccc2O)=C(O)c2ccccc21	2	i	11	-2	13
COc1ccc(-c2ccc3[nH]c4c(c3c2)CCN2C[C@@H]([C@H](C)OC(=O)Nc3cc(Cl)cc(Cl)c3)[C@@H](N(C)C(=O)Nc3cc(Cl)cc(Cl)c3)C[C@@H]42)cc1	2	i	22	.	23
SMILES	MPTP block	Myeloid diff 2	FAS-TE inh	GRIN3A LBD mod	rCAG binder
O=C(/C=C/c1cccc(F)c1)Nc1ccc(S(=O)(=O)N2CCOCC2)cc1	-1	i	11	37*	1
Cc1cc(-n2c(C)cc(C(=O)CSc3nc(N)cc(=O)[nH]3)c2C)no1	23	i	0	-1	13
CN(Cc1cnn(-c2ccc(F)cc2)c1)Cc1nc(Cc2ccccc2)no1	0	i	13	-1	-8
COc1ccc(OCC(=O)Nc2cc(S(=O)(=O)N3CCCC3)ccc2OCC(F)(F)F)cc1	0	i	0	2	-4
Cc1ccc(S(=O)(=O)Nc2ccc3cn[nH]c3c2)cc1C	1	i	0	-3	6
CC1(C)C=Cc2c(ccc3c2OC[C@H](c2ccc(O)cc2O)C3)O1	1	i	17	19*	6
C=CCc1cccc(/C=N/NC(=O)C[n+]2ccccc2)c1O	2	i	-5	2	7
CCc1nc(SCC(=O)c2ccccc2)c2c(=O)n(C)c(=O)n(C)c2n1	6	i	13	1	-2
COc1ccccc1NC(=O)Nc1ccc(Cl)c(S(=O)(=O)Nc2ccccc2OC)c1	-3	i	4	11*	9
O=[N+]([O-])c1ccc(CN2CCN(c3nc4ccccc4s3)CC2)cc1	1	i	4	-2	1
O=C(CN1CCN(S(=O)(=O)c2ccc(Cl)cc2)CC1)Nc1ccc(N2CCOCC2)cc1	0	i	-7	10*	-3
CC(C)(C)C(=O)c1c(N)[nH]c(C(=O)c2ccccc2)c1-c1ccc([N+](=O)[O-])cc1	.	.	.	.	5
O=C(N=Nc1c(O)[nH]c2ccc([N+](=O)[O-])cc12)c1ccccc1[N+](=O)[O-]	5	i	7	-3	17
O=C(CSc1nc2ccccc2o1)Nc1nccs1	0	i	-2	1	7
Cc1ccc(C(=O)Nc2ccc(OCc3ccccc3)cc2)cc1[N+](=O)[O-]	2	i	1	28*	2
C[C@@H]1CN(S(=O)(=O)C(C)(C)C)[C@H](CCO)/C1=C\CCO	.	.	.	.	2
C/C(=N\NC(=O)CCCC(=O)O)c1c(-c2ccccc2)c2cc(Cl)ccc2[nH]c1=O	1	i	-6	0	3
Cc1cccc(NC(=O)CN2CCN(C(=O)c3cc(C4CC4)nn3-c3ccccc3)CC2)c1C	1	+	-7	.	-1
CCCn1nc(NC(=O)CC)c2cc3cccc(C)c3nc21	1	i	6	12*	-2
C[C@]12CCC(=O)CC1=CCC1C3CC=C(C#N)[C@@]3(C)CC[C@@]12O (stereo not given in full)	0	+	-5	-1	-8
NNC(=O)c1ccc(Oc2cc(Cl)cc(Cl)c2)o1	0	+	-5	0	-2
O=C(NC(=S)Nc1nc(-c2cccc([N+](=O)[O-])c2)cs1)c1ccccc1Cl	4	i	7	-3	5
COc1ccc(C(=O)NC(=S)NNC(=O)c2cnccn2)cc1	1	?	-9	-1	2
CCOc1ccccc1/C=C(\C(=O)O)c1ccc(S(=O)(=O)N2CCCCC2)s1	1	i	-4	1	45*
C[C@H](CO)N1C[C@H](C)[C@H](CN(C)C(=O)OCc2ccccc2)OCc2cnnn2CCCC1=O	-1	i	-7	.	-1
CN1CCN(C(=O)CSc2nc(-c3cccs3)cc(-c3cccs3)c2C#N)CC1	0	+	-5	-3	.
CC(C)NC(=O)C1CCCN(S(=O)(=O)c2cccs2)C1 (stereo not given)	-4	i	-6	11*	3
CCCOc1ccc(/C=N/Nc2ccccc2[N+](=O)[O-])c(O)c1	13	i	0	-2	5
COc1ccc(NC(=O)N(C)C[C@H]2Oc3c(NC(=O)Nc4ccc(C(F)(F)F)cc4)cccc3C(=O)N([C@H](C)CO)C[C@@H]2C)cc1	0	i	62*	16*	11
